Consider 8 compounds from PubChem BioAssay (NCI).

Test systems include SK-MEL-2 melanoma; EKVX NSCLC; SN12C renal; UO-31 renal; TK-10 renal; ACHN renal; CAKI-1 renal; A498 renal; CCRF-CEM leukemia; MOLT-4 leukemia; RPMI-8226 leukemia; OVCAR-8 ovarian; OVCAR-5 ovarian; OVCAR-4 ovarian; SK-OV-3 ovarian; IGROV1 ovarian; OVCAR-3 ovarian; HS 578T breast; NCI/ADR-RES ovarian.
Assay in all cases: NCI-60 one-dose screen, 48 h (100 = growth as untreated, 0 = no growth, -100 = all killed)
What all share (conditions): 10 µM unless noted

This is part of a sample that, as a whole, favours compounds with a hit. Of some 83,000 tested, about 20% had one in any assay.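 The test compound was applied at a single concentration to cells in 96-well plates for 48 hours, and percent growth was recorded.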 A number with no mark means an inactive call. Activity calls are given as the source filed them. Rule for the calls: active = growth percent below 10; inactive = the rest.

For `NC(=O)c1ccc[n+]([C@@H]2O[C@H](COP(=O)([O-])OP(=O)(O)OC[C@H]3O[C@@H](n4cnc5c(N)ncnc54)[C@H](O)[C@@H]3O)[C@@H](O)[C@H]2O)c1`, the growth in the assay on SK-MEL-2 melanoma was 137%; with EKVX NSCLC it was 106%; in the assay on SN12C renal, 107%; in the assay on UO-31 renal, 105%; with TK-10 renal it was 120%; with ACHN renal it was 106%. The growth was 98.3% in the assay with CAKI-1 renal; 97.2% in the assay on A498 renal; 95.4% in the assay with CCRF-CEM leukemia; 108% in the assay on MOLT-4 leukemia; 97.6% with RPMI-8226 leukemia; 96.8% in the assay on OVCAR-8 ovarian. For the same compound, the growth in the assay on OVCAR-5 ovarian was 107%; with OVCAR-4 ovarian it was 106%; with SK-OV-3 ovarian, 113%; with IGROV1 ovarian it was 109%; with OVCAR-3 ovarian, 107%; in the assay on HS 578T breast, 107%.

Regarding `CC1=C(SCCC(=O)OC(C[Se]C2=C(C)C(=O)c3ccccc3C2=O)C(=O)NCCCCCC(=O)OCc2ccccc2)C(=O)c2ccccc2C1=O` (centres undefined), the growth is 23.3% in the assay with SK-MEL-2 melanoma; 55.8% in the assay on EKVX NSCLC; 38.4% in the assay on SN12C renal; 25.3% in the assay with UO-31 renal; 114% in the assay on TK-10 renal; 36.4% in the assay with ACHN renal. Also, the growth in the assay with CAKI-1 renal is 90.8%; with A498 renal, 70.8%; with CCRF-CEM leukemia it was 10.8%; in the assay on MOLT-4 leukemia, 10.9%; with RPMI-8226 leukemia, 30.2%; in the assay on OVCAR-8 ovarian, 39%. The growth in the assay with OVCAR-5 ovarian is 44.6%; in the assay on OVCAR-4 ovarian, 53.2%; in the assay on SK-OV-3 ovarian, 32.7%; in the assay with IGROV1 ovarian it was 25%; with OVCAR-3 ovarian, 21%; in the assay with HS 578T breast, 34%.

For `O=C(CSc1nccc(Nc2ccc(S(=O)(=O)Nc3nccs3)cc2)n1)c1ccc(F)cc1`, the growth with SK-MEL-2 melanoma is 105%; with EKVX NSCLC, 97.5%; in the assay on SN12C renal, 110%; with UO-31 renal, 75.8%; in the assay with TK-10 renal, 110%; in the assay on ACHN renal, 103%. Moreover, the growth is 96.4% with CAKI-1 renal; 109% with A498 renal; 108% in the assay on CCRF-CEM leukemia; 115% in the assay on MOLT-4 leukemia; 108% in the assay on RPMI-8226 leukemia; 98.1% in the assay on OVCAR-8 ovarian. In addition, the growth was 106% with OVCAR-5 ovarian; 99.2% in the assay on OVCAR-4 ovarian; 97.6% with SK-OV-3 ovarian; 106% with IGROV1 ovarian; 111% in the assay on OVCAR-3 ovarian; 97.9% in the assay with HS 578T breast.

`COc1c(CCC[P+](c2ccccc2)(c2ccccc2)c2ccccc2)cc2c(c1OC)OCO2`: the growth with SK-MEL-2 melanoma was -24.2% (active); with EKVX NSCLC it was 15.6%; in the assay with SN12C renal it was 2.66% (active); in the assay on UO-31 renal, 86.6%; with TK-10 renal it was 2.13% (active); in the assay on ACHN renal it was 55.6%. The growth in the assay with CAKI-1 renal was 31.9%; in the assay with A498 renal it was -9.74% (active); with CCRF-CEM leukemia it was 29.7%; in the assay with MOLT-4 leukemia, 33.3%; in the assay with RPMI-8226 leukemia it was 8.37% (active); with OVCAR-8 ovarian, 8.63% (active). The growth is 30.4% in the assay on OVCAR-5 ovarian; 6.3% (active) in the assay on OVCAR-4 ovarian; 14.1% in the assay on SK-OV-3 ovarian; 21.2% with IGROV1 ovarian; 7.21% (active) in the assay on OVCAR-3 ovarian; 11.7% with HS 578T breast. Further, the growth in the assay on NCI/ADR-RES ovarian is 103%.

Consider `O=C1/C(=C2/C=Nc3ccccc32)N(O)c2ccccc21`, for which the growth with SK-MEL-2 melanoma was 90.4%; with EKVX NSCLC, 66.9%; with SN12C renal, 74.8%; in the assay with UO-31 renal, 57.7%; with TK-10 renal, 129%; in the assay on ACHN renal it was 68.7%. The growth in the assay with CAKI-1 renal was 57.8%; in the assay with A498 renal, 55.4%; in the assay on CCRF-CEM leukemia, 46.2%; with MOLT-4 leukemia, 48.4%; with RPMI-8226 leukemia, 38.9%; in the assay on OVCAR-8 ovarian, 62.1%. Also, the growth with OVCAR-5 ovarian is 78.2%; in the assay on OVCAR-4 ovarian it was 50%; in the assay on SK-OV-3 ovarian, 98.8%; with IGROV1 ovarian, 48.1%; in the assay with OVCAR-3 ovarian, 34.8%; in the assay with HS 578T breast, 87.7%. Besides, in the assay with NCI/ADR-RES ovarian, the growth was 55.2%.

As to `COc1ccc(C2CC(c3cccc(OC)c3)=NN2C(=O)c2cc(OC)c(OC)c(OC)c2)cc1` (centres undefined), the growth in the assay on SK-MEL-2 melanoma is 35.9%; with EKVX NSCLC, 46.5%; in the assay with SN12C renal, 39.6%; in the assay with UO-31 renal, 27.4%; in the assay on TK-10 renal, 36.8%; with ACHN renal it was 46.9%. Moreover, the growth in the assay on CAKI-1 renal is 23.6%; with A498 renal it was -0.548% (active); in the assay with CCRF-CEM leukemia, 8.7% (active); in the assay with MOLT-4 leukemia it was 9.31% (active); in the assay on RPMI-8226 leukemia it was 15%; in the assay with OVCAR-8 ovarian, 43.9%. Further, the growth with OVCAR-5 ovarian was 44.5%; in the assay on OVCAR-4 ovarian it was 56.6%; in the assay on SK-OV-3 ovarian, 33.7%; with IGROV1 ovarian, 27.9%; in the assay on OVCAR-3 ovarian, -55.7% (active); with HS 578T breast, -13.5% (active). The growth in the assay on NCI/ADR-RES ovarian was -30.4% (active).

Take `COc1ccc(CNC(=O)C(O)C(Cc2ccccc2)NC(=O)c2[nH]c3ccccc3c(=O)c2C)cc1OC` (centres undefined): the growth in the assay with SK-MEL-2 melanoma was 99.5%; in the assay with EKVX NSCLC it was 99%; in the assay on SN12C renal it was 103%; in the assay with UO-31 renal it was 98.7%; in the assay with TK-10 renal, 93.6%; in the assay on ACHN renal it was 108%. Besides, the growth was 99.6% with CAKI-1 renal; 113% in the assay on A498 renal; 108% in the assay with CCRF-CEM leukemia; 99.8% with MOLT-4 leukemia; 111% in the assay with RPMI-8226 leukemia; 103% in the assay with OVCAR-8 ovarian. Also, the growth is 98.1% with OVCAR-5 ovarian; 111% in the assay on OVCAR-4 ovarian; 103% in the assay on SK-OV-3 ovarian; 112% with IGROV1 ovarian; 111% in the assay on OVCAR-3 ovarian; 97.4% in the assay on HS 578T breast. For the same compound, the growth in the assay on NCI/ADR-RES ovarian is 107%.

As to `CN1C(=O)N(C)C2C1NN=c1s/c(=C\c3ccccc3)c(=O)n12` (centres undefined), the growth in the assay on SK-MEL-2 melanoma was 48.4%; in the assay with EKVX NSCLC, 78.5%; with SN12C renal, 50.1%; with UO-31 renal it was 44.8%; in the assay with TK-10 renal, 10%; in the assay on ACHN renal, 29.4%. The growth was 33.5% in the assay on CAKI-1 renal; 4.23% (active) in the assay on A498 renal; 42.2% with CCRF-CEM leukemia; 58.1% with MOLT-4 leukemia; 61.6% in the assay with RPMI-8226 leukemia; 60% with OVCAR-8 ovarian. The growth with OVCAR-5 ovarian is 66.6%; in the assay with OVCAR-4 ovarian, 66.6%; in the assay on SK-OV-3 ovarian, 47.6%; with IGROV1 ovarian, 46.4%; with OVCAR-3 ovarian it was 8.76% (active); with HS 578T breast, 40.7%. Besides, the growth with NCI/ADR-RES ovarian is 32.5%.
